According to paper PMC12136788:
Where a chain is given by its changes, count along the chain named. In all, about 24,000 sequences were measured (“enrichment r”: median about 0.99, highest 2% from about 3.7 on). Only a selection was taken, and the highest values are over-represented in it overall.

T1: UNK ZnF1-3 (human, UniProt Q9C0B0 31-174)
T1 sequence: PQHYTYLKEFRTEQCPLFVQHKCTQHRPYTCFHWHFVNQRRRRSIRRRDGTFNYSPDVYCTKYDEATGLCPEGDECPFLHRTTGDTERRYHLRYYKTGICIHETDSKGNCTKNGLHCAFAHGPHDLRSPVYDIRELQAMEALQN

B1: 44559432_44560298_1111_3pUTR_ENSMUSG00000032096_ENSMUST00000034607|mouse|control|control (ssRNA)
RNA: GGGAGUUCUACAGUCCGACGAUCACAUUUGGAUGCGUCUGUAGCUGCACCCCUUUCUUAUCUUCAUUUUCUACAUGAAGACGAAUCCGGCCAAAUUUGUCAUCUGAGAUCCUAAGCAUGAUCAUGCCAUGCAACUCCAUAUUCCAACAGAGGAUUGAGCAUCA
B2: chr15:55677894:55677895:-_ENSG00000260916_ENST00000569205|hu_mus|motif|central (ssRNA)
RNA: GGGAGUUCUACAGUCCGACGAUCGGAACAUUCUAGAGUCAGUCCACAGUUGUCACUGGCUGUGGCAGAAUUCACGAUCUCGGUAUCAGAACCCUCAUGAUUGAUGACAGUCCAGCCACAAGAUGAGUCGCUGUCGCUGGAACUCAACAGAGGAUUGAGCAUCA
B3: chr5:133537698:133537699:-_ENSG00000113575_ENST00000481195|hu_mus|FALSE|FALSE (ssRNA)
RNA: GGGAGUUCUACAGUCCGACGAUCGCUCUCGUGAUUCCCUCGGAGUAUGGUGAUGCGCUCUCGGUAACGAACCUUAAGAGCUACAAGCAGUGUAACUGUUUCAACAGAGUAAUAUCCUCUGUCCACAUAGUCUCCCAUAAACAGCAACAGAGGAUUGAGCAUCA
B4: chr7:129114946:129114947:-_ENSMUSG00000034951_ENSMUST00000057576|mus_hu|motif|central (ssRNA)
RNA: GGGAGUUCUACAGUCCGACGAUCAUCAACAAGCAUCAUUAAGCUGUUCUGCAUACCUGUUAGCUUGGCAGAAAUCACAGCGGUGUCCUGAGUCUUAAAUGUCUCCUCAAUAUCGGCGCUCAACGUGCUCCACUUAUCUGCUUCCAACAGAGGAUUGAGCAUCA
B5: chr2:179515052:179515053:+_ENSMUSG00000000305_ENSMUST00000000314|mus_hu|mus_mus_mus_hu_False|28_108 (ssRNA)
RNA: GGGAGUUCUACAGUCCGACGAUCGCUUUCCCGCGCAGUCACCGUGAACGCCACCUGCUCGGAGGGGACCUGCAGCUCCCGGGUGGCGAAGACUGUCCCAUCUGCCCCGACUUUGAAGUCCAUGCUGUUGGUCUCAUAUUGUGUCAACAGAGGAUUGAGCAUCA
B6: 110384571_110384691_763_CDS_ENSG00000138802_ENST00000265175|human|control|control (ssRNA)
RNA: GGGAGUUCUACAGUCCGACGAUCUCCUGAAAGACUUUGCUGCUGGUGGUGCUGUUGUGAUGGUAGAGGUGGAAGUGGCGAUGGAUGGCUGAUAGCUGUAUUUUGACCAGAGAAUGAAUUAUCUUUAACUGGCCUAACAGUCGGCAACAGAGGAUUGAGCAUCA
B7: chr22:38881817:38881818:-_ENSG00000100201_ENST00000396821|hu_mus|motif|central (ssRNA)
RNA: GGGAGUUCUACAGUCCGACGAUCUAAUUAUAGACUGGAUCUUUUGGGUGGGCAGAAGAAACCUGGCAGUGAAAUUUUAACGGUCUGCAUUAAAAAAAGAUAAACCGUAAUGGUUGAGAAAAGAAAAAAUAAAAAUGAAAAGGUCAACAGAGGAUUGAGCAUCA
B8: chr22:38881817:38881818:-_ENSG00000100201_ENST00000396821|hu_mus|FALSE|FALSE (ssRNA)
RNA: B7 RNA with G81U, G82A
B9: chr1:109605286:109605287:-_ENSG00000197780_ENST00000461096|hu_mus|hu_hu_hu_mus_True|58_108 (ssRNA)
RNA: GGGAGUUCUACAGUCCGACGAUCAAGAACAAUAACAACAUUCAGUAACCUCUUUAAAUGCAAUUAUCCUUAUUAUAAACUAAGGGCAAUAAUAAUUUAAUACCGUAAGUGAACUACACACAAAGCCUGAACCGCGAAAAUGGUCAACAGAGGAUUGAGCAUCA
B10: 65775431_65775551_264_CDS_ENSG00000116675_ENST00000371069|human|control|control (ssRNA)
RNA: GGGAGUUCUACAGUCCGACGAUCCACUCUCUGCUUGCCGCCAACCCCGCCGCUUCCCGCACUUAAGUCCCCGUUACUGUCCACCAGCUGCAAAGAUUCAUAACCAUCGUUGCUGGUCUUUUUCCGGUAGCUCCCGAGGAGGCUCAACAGAGGAUUGAGCAUCA
B11: chr4:42581876:42581877:-_ENSG00000124406_ENST00000264449|hu_hu|FALSE|FALSE (ssRNA)
RNA: GGGAGUUCUACAGUCCGACGAUCGCCACCAUAGUUUAGAUUGAGAUACCAGUCUUUUCCAGAAUGCCUUCGAUUCCAAAUGGCUGAGCCCACAGAACAGACAAGAGACAUGGCAAUUAAGAUACAAAAUAAAAUCAAAAUUUGCAACAGAGGAUUGAGCAUCA
B12: chr21:34924512:34924513:+_ENSG00000159140_ENST00000381679|hu_mus|motif|central (ssRNA)
RNA: GGGAGUUCUACAGUCCGACGAUCAGAUGACAUCAUGGAACGUUCUGCAGCAUAGGACAUCAUCAUAGAACGUCUAGAUGCGGACAUCAAGGGUCUAGGUGCUAACCUGUAUGGCCUAGGUGCUAUCCUAUAGGACCUGGGUGCCAACAGAGGAUUGAGCAUCA
B13: 122452171_122453414_3711_CDS_ENSMUSG00000034602_ENSMUST00000073792|mouse|control|control (ssRNA)
RNA: GGGAGUUCUACAGUCCGACGAUCUCGGUCCAGUAGAUGAAAGAGUACCUUCCAAAUAACGGUGUGCCAGGUGGAGUGCUGCAGCAGGGUCCCGUGCGCUCCGAUCGUGGAGAACAGGGUCUGCCCUGCGCUCUUCCUCACGGCCAACAGAGGAUUGAGCAUCA
B14: chr17:56552419:56552420:-_ENSMUSG00000013236_ENSMUST00000086828|mus_mus|mus_mus_mus_hu_False|48_58 (ssRNA)
RNA: GGGAGUUCUACAGUCCGACGAUCAAAAAAUACACUAUUUAAAAAAAAUGAAAUGUCACGGGAUACAGUUACACUGACACUAUUAAAAAAAAAUAAGAUUCUGGUCCCAGCCCAGUGUCCCCAGGCUGCAGAGCGGGGAGGAGCCAACAGAGGAUUGAGCAUCA
B15: chr17:56552419:56552420:-_ENSMUSG00000013236_ENSMUST00000086828|mus_mus|mus_mus_mus_hu_False|1_48 (ssRNA)
RNA: B14 RNA with C77G, C79G, A81U, A138C, G139A, C143G
B16: chr17:56552419:56552420:-_ENSMUSG00000013236_ENSMUST00000086828|mus_mus|mus_mus_mus_hu_False|48_98 (ssRNA)
RNA: B14 RNA with U38A, U39A, C77G, C79G, A81U

Target: T1, UNK ZnF1-3
Experiment: nsRBNS (natural sequence RNA bind-n-seq); RBNS binding buffer (assumed for nsRBNS): 25 mM Tris pH 7.5, 150 mM KCl, 3 mM MgCl2, 0.01% Triton X-100, 500 ug/ml BSA, 20 U/ml SUPERase-In, 4 C; UNK is unkempt and MSI1 is Musashi-1; names of the RNAs are library labels; protein concentration not given here; high values mean tight binding

In order of falling binding signal:
1. B16  11.1 enrichment R
2. B7  8.6 enrichment R
3. B14  8.56 enrichment R
4. B8  6.63 enrichment R
5. B15  3.79 enrichment R
6. B11  3.52 enrichment R
7. B9  1.22 enrichment R
8. B6  1.16 enrichment R
9. B10  0.845 enrichment R
10. B4  0.781 enrichment R
11. B5  0.727 enrichment R
12. B3  0.691 enrichment R
13. B12  0.683 enrichment R
14. B13  0.594 enrichment R
15. B1  0.578 enrichment R
16. B2  0.495 enrichment R
